From PubChem BioAssay
Sampled rows, rich in hits. Any-hit rate of the full collection: about 2.9%.
Vif inh: blocks HIV Vif function; actives 0.35% (n = 340,000); AID 602346; inhibition, % at 7.49 µM; HEK293T cells, Vif self-association by quenched fluorescence, imaging, 24 h; in the data active means inhibition above about 50%, passing the limit was not always enough; inconclusive means no clear call, values can overlap the other calls; inactive means below about 31%
MITF TRPM1 HTS: MITF TRPM1 promoter activation in melanoma cells | SK-MEL-5 TRPM1-promoter luciferase, 24 h; % of positive control, neutral wells = 0 | AID 588334 | activation, % at 12.5 µM | actives 0.75% (n = 300,000);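 active means mean activation of at least 80% with every replicate also reaching 80%; inconclusive means mean reaches 80% but some replicate falls short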
PvdQ inh: P. aeruginosa PvdQ acylase inhibition; purified PvdQ acylase, fluorescence plate reader; inhibition, % at 10 µM; actives 0.063% (n = 340,000); AID 488965; in the data active means inhibition above about 30%, passing the limit was not always enough; inconclusive means no clear call, values can overlap the other calls
esBAF inh: blocks esBAF chromatin remodeling in mouse ES cells; reporter increase, % at 12.5 µM; Bmi1-luciferase knock-in reporter, 24 h; 100% = twice the neutral-well signal; actives 2% (n = 350,000); in the data active means activation above about 40%; inconclusive means no clear call, values can overlap the other calls;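 further: a rise in the Bmi1 reporter signal indicates esBAF inhibition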
N-glyco inh: N-linked glycosylation inhibition | D54 ERlucT glycosylation luciferase reporter, 24 h; percent of 100 nM tunicamycin response | reporter increase, % at 12.5 µM | actives 0.23% (n = 360,000) | AID 588692;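 active means mean luciferase reporter signal, scaled so untreated is 0 and the glycosylation-blocking control 100, at or above a set limit in every replicate; inconclusive means mean reaches the limit but not every replicate does; inactive means mean below the limit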;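 further: luciferase carries N-glycosylation sites so blocking glycosylation raises the light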
Wnt act: activators of Wnt/beta-catenin signaling. Wnt/beta-catenin reporter cell assay, activator, plate reader. activation, % at 9.35 µM. actives 1.2% (n = 300,000). AID 743398; in the data active means activation above about 30%, passing the limit was not always enough; inconclusive means no clear call, values can overlap the other calls
A number is an active result.

CC(=O)c1cccc(NC(=S)NC(=O)c2ccc(C)cc2Cl)c1 was read as Vif inh inactive, MITF TRPM1 HTS inactive, PvdQ inh inactive, esBAF inh 59.6 and N-glyco inh inactive.
For CC(OC(=O)c1cccs1)C(=O)NCCc1ccccc1 (stereo not given) the results were Vif inh inactive, MITF TRPM1 HTS inactive, PvdQ inh inactive, esBAF inh inactive, N-glyco inh inactive and Wnt act inactive.
For COc1cccc(-c2csc(N3CCN(C(=O)Nc4ccccc4OC)CC3)n2)c1 the results were Vif inh 122.3, MITF TRPM1 HTS inactive, PvdQ inh inactive, esBAF inh inactive, N-glyco inh inactive and Wnt act inactive.
`CNC[C@H]1Oc2ccc(NC(=O)Nc3ccc(C(F)(F)F)cc3)cc2CC(=O)N([C@H](C)CO)C[C@@H]1C` gave esBAF inh inactive.
For COc1ccccc1C(=O)CSc1nccn1C the results were Vif inh inactive, MITF TRPM1 HTS inactive, PvdQ inh inactive, esBAF inh inactive, N-glyco inh inactive and Wnt act inactive.
For Cc1oc(C(C)(C)C)cc1C(=O)Nc1ccc2c(c1)OCCO2 the results were Vif inh inactive, MITF TRPM1 HTS inactive, PvdQ inh inactive, esBAF inh 43.8 and N-glyco inh inactive.
COc1ccc(OC)c(Nc2cc3ccccc3c(=O)[nH]2)c1 was read as Vif inh inactive, MITF TRPM1 HTS inactive, PvdQ inh inactive, esBAF inh inactive, N-glyco inh 33 and Wnt act inactive.
`CC1CCC(NC(=O)C2CCN(c3c4c(nc5ncnn35)CCC4)CC2)CC1` (stereo not given) gave Vif inh inactive, PvdQ inh inactive, esBAF inh 41 and N-glyco inh inactive.
For O=C(c1ccco1)N1CCN(C(=O)c2ccco2)C1=S the results were Vif inh inactive, MITF TRPM1 HTS inactive, PvdQ inh inactive, N-glyco inh inactive and Wnt act inactive.
`Cc1ccc(C(=O)Nc2cccc(C(=O)N3CCOCC3)c2)cc1` gave Vif inh inactive, MITF TRPM1 HTS inactive, PvdQ inh inactive, esBAF inh inactive, N-glyco inh inactive and Wnt act 41.
Screening CCCNC(=O)[C@H]1[C@H](CO)[C@H]2Cn3c(ccc(-c4ccc(F)cc4)c3=O)[C@@H]1N2Cc1ccccc1F returned esBAF inh inactive.
`Clc1ccc2oc(-c3ccccc3)cc(=NCCCN3CCOCC3)c2c1` gave Vif inh inactive, MITF TRPM1 HTS 103, PvdQ inh inactive, N-glyco inh inactive and Wnt act 57.
C[C@H](CO)N1C[C@H](C)[C@@H](CN(C)CC2CCCCC2)Oc2ccc(NC(=O)CCN3CCOCC3)cc2CC1=O was read as esBAF inh inactive.
Cc1ccc(S(=O)(=O)Nc2ccc3c(c2)CC(=O)N([C@@H](C)CO)C[C@H](C)[C@H](CN(C)Cc2ccc4c(c2)OCO4)O3)cc1 was read as esBAF inh inactive.
For Cc1nn(-c2nc3ccccc3s2)c(N)c1-c1ccccc1 the results were Vif inh inactive, MITF TRPM1 HTS inconclusive, PvdQ inh inactive, esBAF inh 95, N-glyco inh inactive and Wnt act inconclusive.
COc1ccc2c(c1)CCc1c(C(=O)N3CCCCCC3)noc1-2 was read as Vif inh inactive, MITF TRPM1 HTS 121.0, PvdQ inh inactive, esBAF inh 43.7 and N-glyco inh inactive.
COc1ccccc1C(=O)Nc1ccc2c(c1)OCCO2 was read as Vif inh inactive, MITF TRPM1 HTS inactive, PvdQ inh inactive, esBAF inh 59.3 and N-glyco inh inactive.
For COC(=O)C(Cc1ccc(O)cc1)NC(=O)c1ccc2c(c1)OCCO2 (stereo not given) the results were Vif inh inactive, MITF TRPM1 HTS inactive, PvdQ inh inactive, esBAF inh 55.0, N-glyco inh inactive and Wnt act inactive.
COc1ccc(C(=O)Nc2ccc3c(c2)OCCO3)cc1Br was read as Vif inh inactive, PvdQ inh inactive, esBAF inh 48.2, N-glyco inh inactive and Wnt act inactive.
